Measurements taken from PubChem BioAssay (EPA / NIEHS).
Results filed as inconclusive are left out. The source made the active and inactive calls. How the source made its calls, unless noted: active means hit-call score of the fitted dose curve at least 0.9, where 1 is the maximum; inactive means score below 0.9.

Tests used:
[1] = UKN5_HCS_SBAD2_cell_viability: Viability Assessment in the University of Konstanz (UKN) Leist Lab Neurite Outgrowth Assay in human iPSC-derived immature Dorsal Root Ganglia Neurons (UKN5) (AID 2284056)
In short: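 iPSC-derived immature peripheral neurons (SBAD2) seeded on Matrigel with CHIR99021, SU5402 and DAPT, dosed 1 h later for 24 h. Viability from Hoechst H-33342 and calcein-AM live staining, high-content imaging; bidirectional fit versus DMSO.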

[2] = UKN5_HCS_SBAD2_neurite_outgrowth: University of Konstanz (UKN) Leist Lab Neurite Outgrowth Assay in human iPSC-derived immature Dorsal Root Ganglia Neurons (UKN5) (AID 2284070); settings: actives raise or lower the signal
In short: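 Neurite outgrowth is quantified as calcein-AM-labelled neurite area in human iPSC-derived peripheral neurons treated for 24 h, starting 1 h after plating in medium with CHIR99021 (1.5 uM), SU5402 (5 uM) and DAPT (5 uM).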

[3] = UKN2_HCS_IMR90_neural_migration: University of Konstanz (UKN) Leist Lab Neural Crest Cell Migration Assay in human induced IMR90 Pluripotent Stem Cells (UKN2) (AID 2284204); settings: actives raise or lower the signal
In short: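 High-content imaging of calcein-AM and Hoechst stained cells quantifies migration into a stopper-defined gap after 24 h compound exposure. Neural crest cells from IMR90 iPSC migrated 24 h in EGF/FGF N2-S medium before dosing; DMSO baseline.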

[4] = UKN4_HCS_LUHMES_neurite_outgrowth: University of Konstanz (UKN) Leist Lab Neurite Outgrowth Assay in human LUHMES cells (UKN4) (AID 2284206); settings: actives raise or lower the signal
In short: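 Neurite area in dopaminergic-model LUHMES neurons is measured by high-content imaging of calcein-AM after 24 h treatment starting shortly after day-2 replating; Hoechst staining tracks viability.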

[5] = UKN4_HCS_LUHMES_cell_viability: Viability Assessment in the University of Konstanz (UKN) Leist Lab Neurite Outgrowth Assay in human LUHMES cells (UKN4) (AID 2284232)
In short: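 Measured in replated, 2-day-differentiated LUHMES cells treated 24 h; stained 30 min with H-33342 and calcein-AM before high-content imaging.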

[6] = UKN2_HCS_IMR90_cell_viability: Viability Assessment in the University of Konstanz (UKN) Leist Lab Neural Crest Cell Migration Assay in human induced IMR90 Pluripotent Stem Cells (UKN2) (AID 2284233);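 further: cells exposed to compound for 24 h after a 24 h migration phase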
In short: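 After calcein-AM/Hoechst staining, viability is quantified by high-content fluorescence imaging, relative to DMSO, in iPSC (IMR90)-derived neural crest cells. Exposure lasts 24 h, starting after a 24 h migration period on PLO/laminin/fibronectin coating.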

[7] = system: Brachyury (BRA) Protein Expression, Deisenroth Lab, TBXT (gene 6862); test: CCTE_Deisenroth_DEVTOX-GLR_legacy_Bra: (Legacy) CCTE's DevTox GLR-Endo Assay Evaluation of Brachyury (BRA) Protein Expression, Deisenroth Lab (AID 2284329)
In short: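 Percent Bra-positive cells, scored by high-content imaging against a threshold of 5x BMAD over the undifferentiated control median, with the 0.2% DMSO median subtracted. RUES2-GLR cultures were dosed twice at 24 h intervals across a 48 h differentiation, at 1 nM–200 uM in ten steps, with n=4 replicates.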

[8] = CCTE_Deisenroth_DEVTOX-GLR_legacy_CellCount: (Legacy) Viability Assessment in CCTE's DevTox GLR-Endo Assay, Deisenroth Lab (AID 2284331); settings: actives raise or lower the signal
In short: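 Seed RUES2-GLR 24 h; differentiate 48 h, dosing at 0 and 24 h; fix, stain nuclei; image 5 fields/well; count nuclei. Conc. 1 nM - 200 uM, single technical replicate, n=4 experiments; bidirectional fit vs 0.2% DMSO.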

[9] = system: SRY-box transcription factor 2 (SOX2) Protein Expression, Deisenroth Lab, SOX2 (gene 6657); test: CCTE_Deisenroth_DEVTOX-GLR_legacy_Sox2: (Legacy) CCTE's DevTox GLR-Endo Assay Evaluation of SRY-box transcription factor 2 (SOX2) Protein Expression, Deisenroth Lab (AID 2284346)
In short: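 Percent Sox2-positive cells was scored by high-content imaging of 5 fields per well. Positivity cutoff was 5x BMAD over the directed endoderm control, and the DMSO median was subtracted. Cells were RUES2-GLR, dosed twice at 24-h intervals over 48 h of differentiation (1 nM-200 uM).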

[10] = system: SRY-box transcription factor 2 (SOX2) Protein Expression, Deisenroth Lab, SOX2 (gene 6657); test: CCTE_Deisenroth_DEVTOX-GLR_Endo_SOX2: CCTE's DevTox GLR-Endo Assay Evaluation of SRY-box transcription factor 2 (SOX2) Protein Expression, Deisenroth Lab (AID 2284412; active means hit-call score of the fitted dose curve at least 0.9, where 1 is the maximum)
In short: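 Endpoint is percent SOX2-positive cells (SOX2+ count/total cells) minus 0.2% DMSO control, from high-content imaging of fixed, nuclear-stained RUES2-GLR cells. Dosing twice at 24 h intervals over 48 h differentiation, 1 nM–200 uM in 10 points.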

[11] = system: SRY-box transcription factor 17 (SOX17) Protein Expression, Deisenroth Lab, SOX17 (gene 64321); test: CCTE_Deisenroth_DEVTOX-GLR_Endo_SOX17: CCTE's DevTox GLR-Endo Assay Evaluation of SRY-box transcription factor 17 (SOX17) Protein Expression, Deisenroth Lab (AID 2284413)
In short: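 RUES2-GLR human pluripotent cells were seeded 24 h, then differentiated toward endoderm for 48 h with two chemical exposures 24 h apart (10-point series, 1 nM - 200 uM). Nuclei-stained fixed cells were imaged; endpoint is percent change in SOX17+ cells versus 0.2% DMSO.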

[12] = system: Brachyury (BRA) Protein Expression, TBXT (gene 6862); test: CCTE_Deisenroth_DEVTOX-GLR_Endo_BRA: CCTE's DevTox GLR-Endo Assay Evaluation of Brachyury (BRA) Protein Expression, Deisenroth Lab (AID 2284417)
In short: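 Percent BRA+ (mesoderm) RUES2-GLR cells after 48 h differentiation with two exposures, 1 nM - 200 uM; 0.2% DMSO control subtracted.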

[13] = CCTE_Deisenroth_DEVTOX-GLR_Endo_CellCount: Viability Assessment in CCTE's DevTox GLR-Endo Assay, Deisenroth Lab (AID 2284420)
In short: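 Human pluripotent RUES2-GLR line; 24 h pre-seed; 48 h endoderm-directed differentiation; 2 doses, q24h; 10 conc., 1 nM - 200 uM; fix + nuclear dye; 5 fields/well imaged; readout = nuclei count, % change vs 0.2% DMSO; n=4.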

[14] = system: SRY-box transcription factor 17 (SOX17) Protein Expression, Deisenroth Lab, SOX17 (gene 64321); test: CCTE_Deisenroth_DEVTOX-GLR_Pluri_SOX17: CCTE's DevTox GLR-Pluri Assay Evaluation of SRY-box transcription factor 17 (SOX17) Protein Expression, Deisenroth Lab (AID 2284427; active means hit-call score of the fitted dose curve at least 0.9, where 1 is the maximum)
In short: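 Human RUES2-GLR pluripotent line; 24 h seeding, 48 h defined-media differentiation, 2 doses q24h, 10 conc 1 nM - 200 uM. Fix, nuclear stain, image 5 fields/well. Endpoint = %SOX17+ minus 0.2% DMSO; n=4.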

[15] = system: SRY-box transcription factor 2 (SOX2) Protein Expression, Deisenroth Lab, SOX2 (gene 6657); test: CCTE_Deisenroth_DEVTOX-GLR_Pluri_SOX2: CCTE's DevTox GLR-Pluri Assay Evaluation of SRY-box transcription factor 2 (SOX2) Protein Expression, Deisenroth Lab (AID 2284428)
In short: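 Steps: seed RUES2-GLR cells for 24 h; start 48 h differentiation in defined media; dose test chemicals at 0 and 24 h (1 nM–200 uM); fix, stain nuclei, image; compute SOX2+ percentage against 0.2% DMSO wells.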

[16] = system: Brachyury (BRA) Protein Expression, Deisenroth Lab, TBXT (gene 6862); test: CCTE_Deisenroth_DEVTOX-GLR_Pluri_BRA: CCTE's DevTox GLR-Pluri Assay Evaluation of Brachyury (BRA) Protein Expression, Deisenroth Lab (AID 2284429; active means hit-call score of the fitted dose curve at least 0.9, where 1 is the maximum)
In short: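 Percent BRA+ cells (BRA+ count over total cells) by high-content imaging of fixed RUES2-GLR cultures, corrected by 0.2% DMSO control. Cells received two doses over 48-hour differentiation, 1 nM–200 uM, n=4 experiments.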

[17] = CCTE_Deisenroth_DEVTOX-GLR_Pluri_CellCount: Viability Assessment in CCTE's DevTox GLR-Pluri Assay Evaluation of Total Cell Counts, Deisenroth Lab (AID 2284430)
In short: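 Cytotoxicity readout: fluorescent nuclei counts by high-content imaging, expressed as percent change relative to 0.2% DMSO. Human RUES2-GLR pluripotent line differentiated 48 h, dosed twice at 24-h intervals across 1 nM - 200 uM (10 points).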

Measured: AC50

O.O=S(=O)([O-])[O-].[Mn+2]
inactive: [2] | [3] | [4] | [5]
active: [1] 18.8 µM | [6] 50 µM

COc1ccc2[nH]c([S@@](=O)Cc3ncc(C)c(OC)c3C)nc2c1
active: [7] 67.9 µM | [8] 48.1 µM | [9] 56.1 µM | [10] 83.8 µM | [11] 33.8 µM | [12] 70.6 µM | [13] 47.9 µM | [14] 54 µM | [15] 66.6 µM | [16] 46.4 µM | [17] 31.3 µM
